Columns and labels:
Assay in all cases: DAPPL (digital affinity profiling via proximity ligation, sequencing); 10 mM Tris-HCl pH 7.5, 50 mM NaCl, 1 mM DTT, 4% glycerol, room temperature, 30 min; GST-TFs on glutathione beads, 16-mer random dsDNA library, 0.1% formaldehyde crosslink after washing; high values mean tight binding
Details in all cases: protein: recombinant; tags: N-terminal GST; dsDNA, one strand shown
FLI1 = target: T1, FLI1 (Homo sapiens, UniProt Q01543 1-452)
T1 sequence: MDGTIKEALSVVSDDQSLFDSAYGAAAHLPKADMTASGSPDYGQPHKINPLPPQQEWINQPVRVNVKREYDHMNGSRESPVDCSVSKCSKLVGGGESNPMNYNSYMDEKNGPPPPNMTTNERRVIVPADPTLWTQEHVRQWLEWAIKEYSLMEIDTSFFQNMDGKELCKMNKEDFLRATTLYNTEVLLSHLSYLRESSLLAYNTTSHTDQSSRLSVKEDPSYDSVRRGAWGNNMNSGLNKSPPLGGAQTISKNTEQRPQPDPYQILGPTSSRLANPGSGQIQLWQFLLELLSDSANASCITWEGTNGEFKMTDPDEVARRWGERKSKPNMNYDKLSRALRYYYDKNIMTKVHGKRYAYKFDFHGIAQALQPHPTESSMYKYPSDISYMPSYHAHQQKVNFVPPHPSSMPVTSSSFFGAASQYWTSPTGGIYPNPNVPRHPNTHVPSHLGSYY
Method in brief: (§1)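 After expression in yeast as GST fusions, human transcription factors were bound to glutathione beads, DNA-barcoded and mixed with a tag-only sample. The pools were incubated with 200 nmole of a 16-mer random double-stranded DNA library in Tris/NaCl/DTT/glycerol buffer (30 min, room temperature), washed and crosslinked with 0.1% formaldehyde. Proximity ligation with BsaI/T4 ligase ran for 1 h at 37 °C, before PCR amplification and sequencing on an Illumina NextSeq500. Binding signal is a hexamer's read frequency for a factor divided by its frequency for the tag-only sample.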

ELK1 = target: T2, ELK1 (Homo sapiens, UniProt P19419 1-428)
T2 sequence: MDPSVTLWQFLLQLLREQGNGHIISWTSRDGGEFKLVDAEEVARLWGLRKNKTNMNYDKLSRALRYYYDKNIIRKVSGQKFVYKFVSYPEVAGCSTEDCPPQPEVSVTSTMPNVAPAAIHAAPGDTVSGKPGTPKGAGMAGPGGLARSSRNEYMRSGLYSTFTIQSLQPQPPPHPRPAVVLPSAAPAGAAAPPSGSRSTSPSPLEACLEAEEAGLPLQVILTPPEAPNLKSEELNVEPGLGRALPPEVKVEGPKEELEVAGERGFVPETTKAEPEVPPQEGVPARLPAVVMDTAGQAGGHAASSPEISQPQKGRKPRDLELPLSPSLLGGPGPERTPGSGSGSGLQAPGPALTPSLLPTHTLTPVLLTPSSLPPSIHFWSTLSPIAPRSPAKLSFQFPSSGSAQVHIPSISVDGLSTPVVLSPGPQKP
Method in brief: as §1

GABPA = target: T3, GABPA (Homo sapiens, UniProt Q06546 1-454)
T3 sequence: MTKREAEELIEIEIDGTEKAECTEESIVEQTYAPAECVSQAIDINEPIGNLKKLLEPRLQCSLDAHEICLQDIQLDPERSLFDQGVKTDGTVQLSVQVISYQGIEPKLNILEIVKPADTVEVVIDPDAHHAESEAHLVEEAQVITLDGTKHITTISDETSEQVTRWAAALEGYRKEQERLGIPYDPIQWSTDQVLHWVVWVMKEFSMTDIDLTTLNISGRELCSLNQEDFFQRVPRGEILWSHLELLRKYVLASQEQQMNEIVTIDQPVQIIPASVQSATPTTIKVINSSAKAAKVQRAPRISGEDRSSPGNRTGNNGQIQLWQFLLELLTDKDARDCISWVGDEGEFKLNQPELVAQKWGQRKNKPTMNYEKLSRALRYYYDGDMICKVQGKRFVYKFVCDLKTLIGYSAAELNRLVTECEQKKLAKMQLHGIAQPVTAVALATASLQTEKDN
Method in brief: as §1

ERG = target: T4, ERG (Homo sapiens, UniProt P11308 1-479)
T4 sequence: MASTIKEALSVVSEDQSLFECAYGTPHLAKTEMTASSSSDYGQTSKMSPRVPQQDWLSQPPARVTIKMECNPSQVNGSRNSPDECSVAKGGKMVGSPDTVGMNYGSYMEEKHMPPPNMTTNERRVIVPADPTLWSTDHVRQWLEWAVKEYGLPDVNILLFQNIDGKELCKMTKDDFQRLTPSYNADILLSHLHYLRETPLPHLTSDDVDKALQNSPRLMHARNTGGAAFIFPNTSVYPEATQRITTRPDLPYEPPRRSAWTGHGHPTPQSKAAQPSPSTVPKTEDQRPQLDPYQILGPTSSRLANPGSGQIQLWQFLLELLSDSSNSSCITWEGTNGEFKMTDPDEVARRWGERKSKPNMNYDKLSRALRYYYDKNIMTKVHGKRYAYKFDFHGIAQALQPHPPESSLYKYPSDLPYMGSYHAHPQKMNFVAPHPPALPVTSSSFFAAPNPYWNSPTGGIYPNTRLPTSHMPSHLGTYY
Method in brief: as §1

ELF1 = ELF1 (Homo sapiens, UniProt P32519 1-619)
Method in brief: as §1

EHF = target: T5, EHF (Homo sapiens, UniProt Q9NZC4 1-300)
T5 sequence: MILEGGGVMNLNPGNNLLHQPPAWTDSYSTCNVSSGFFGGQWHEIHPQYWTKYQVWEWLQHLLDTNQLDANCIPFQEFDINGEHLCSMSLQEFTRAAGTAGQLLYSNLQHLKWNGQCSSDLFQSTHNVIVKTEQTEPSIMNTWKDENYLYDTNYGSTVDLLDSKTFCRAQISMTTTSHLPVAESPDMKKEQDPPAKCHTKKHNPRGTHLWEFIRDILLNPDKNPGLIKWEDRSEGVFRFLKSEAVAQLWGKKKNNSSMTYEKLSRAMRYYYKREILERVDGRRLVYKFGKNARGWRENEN
Method in brief: as §1

SPI1 = SPI1 (Homo sapiens, UniProt P17947 1-270)
Method in brief: as §1

SPIB = SPIB (Homo sapiens, UniProt Q01892 1-262)
Method in brief: as §1

ELK3 = target: T6, ELK3 (Homo sapiens, UniProt P41970 1-407)
T6 sequence: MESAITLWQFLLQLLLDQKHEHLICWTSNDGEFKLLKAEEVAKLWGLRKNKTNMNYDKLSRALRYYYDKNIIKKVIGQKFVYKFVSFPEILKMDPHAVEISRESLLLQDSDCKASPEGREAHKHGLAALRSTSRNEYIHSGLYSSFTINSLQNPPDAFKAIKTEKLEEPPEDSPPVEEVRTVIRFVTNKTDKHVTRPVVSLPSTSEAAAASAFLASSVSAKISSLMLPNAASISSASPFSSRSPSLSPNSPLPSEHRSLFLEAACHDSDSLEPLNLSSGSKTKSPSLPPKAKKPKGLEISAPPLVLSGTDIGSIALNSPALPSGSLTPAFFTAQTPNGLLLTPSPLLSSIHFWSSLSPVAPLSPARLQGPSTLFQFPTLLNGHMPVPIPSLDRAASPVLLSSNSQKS
Method in brief: as §1

Sequence of ELF1 (P32519 whole entry): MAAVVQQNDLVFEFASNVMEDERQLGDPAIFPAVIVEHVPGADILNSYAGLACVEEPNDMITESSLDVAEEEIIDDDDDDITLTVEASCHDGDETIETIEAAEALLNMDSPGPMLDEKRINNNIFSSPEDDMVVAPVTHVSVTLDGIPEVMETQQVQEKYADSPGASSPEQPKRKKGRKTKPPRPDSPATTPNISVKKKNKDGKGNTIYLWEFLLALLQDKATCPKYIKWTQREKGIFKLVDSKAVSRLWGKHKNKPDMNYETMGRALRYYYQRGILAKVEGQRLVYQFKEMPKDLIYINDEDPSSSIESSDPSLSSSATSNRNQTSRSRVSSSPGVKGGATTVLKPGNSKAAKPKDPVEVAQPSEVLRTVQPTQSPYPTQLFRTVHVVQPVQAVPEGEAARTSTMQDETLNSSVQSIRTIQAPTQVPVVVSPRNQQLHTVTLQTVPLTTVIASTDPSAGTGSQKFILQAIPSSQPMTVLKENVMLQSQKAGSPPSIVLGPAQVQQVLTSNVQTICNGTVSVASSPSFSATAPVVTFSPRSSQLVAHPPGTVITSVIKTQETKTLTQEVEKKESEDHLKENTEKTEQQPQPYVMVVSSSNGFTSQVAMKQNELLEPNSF
Sequence of SPIB (Q01892 whole entry): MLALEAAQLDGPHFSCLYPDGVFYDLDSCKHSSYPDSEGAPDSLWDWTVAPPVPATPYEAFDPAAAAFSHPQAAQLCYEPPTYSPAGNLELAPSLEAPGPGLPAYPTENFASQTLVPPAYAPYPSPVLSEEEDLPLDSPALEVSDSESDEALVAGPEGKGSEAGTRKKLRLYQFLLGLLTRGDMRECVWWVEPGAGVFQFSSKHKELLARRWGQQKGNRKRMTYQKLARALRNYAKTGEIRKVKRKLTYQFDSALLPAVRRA

## TATTGA
FLI1
  binding signal: 1.1 fold enrichment (6-mer frequency, TF over GST control)
ELK1
  binding signal: 1.16 fold enrichment (6-mer frequency, TF over GST control)
GABPA
  binding signal: 1.09 fold enrichment (6-mer frequency, TF over GST control)
ERG
  binding signal: 1.13 fold enrichment (6-mer frequency, TF over GST control)
ELF1
  binding signal: 1.18 fold enrichment (6-mer frequency, TF over GST control)
EHF
  binding signal: 1.15 fold enrichment (6-mer frequency, TF over GST control)
SPI1
  binding signal: 1.05 fold enrichment (6-mer frequency, TF over GST control)
SPIB
  binding signal: 1.11 fold enrichment (6-mer frequency, TF over GST control)
ELK3
  binding signal: 1.01 fold enrichment (6-mer frequency, TF over GST control)

## AACCCT
FLI1
  binding signal: 1.31 fold enrichment (6-mer frequency, TF over GST control)
ELK1
  binding signal: 1.4 fold enrichment (6-mer frequency, TF over GST control)
GABPA
  binding signal: 1.29 fold enrichment (6-mer frequency, TF over GST control)
ERG
  binding signal: 1.23 fold enrichment (6-mer frequency, TF over GST control)
ELF1
  binding signal: 1.35 fold enrichment (6-mer frequency, TF over GST control)
EHF
  binding signal: 1.18 fold enrichment (6-mer frequency, TF over GST control)
SPI1
  binding signal: 1.32 fold enrichment (6-mer frequency, TF over GST control)
SPIB
  binding signal: 1.29 fold enrichment (6-mer frequency, TF over GST control)
ELK3
  binding signal: 1.5 fold enrichment (6-mer frequency, TF over GST control)

## TAACTG
FLI1
  binding signal: 1.12 fold enrichment (6-mer frequency, TF over GST control)
ELK1
  binding signal: 1.19 fold enrichment (6-mer frequency, TF over GST control)
GABPA
  binding signal: 1.24 fold enrichment (6-mer frequency, TF over GST control)
ERG
  binding signal: 1.25 fold enrichment (6-mer frequency, TF over GST control)
ELF1
  binding signal: 1.27 fold enrichment (6-mer frequency, TF over GST control)
EHF
  binding signal: 1.15 fold enrichment (6-mer frequency, TF over GST control)
SPI1
  binding signal: 1.21 fold enrichment (6-mer frequency, TF over GST control)
SPIB
  binding signal: 1.33 fold enrichment (6-mer frequency, TF over GST control)
ELK3
  binding signal: 1.26 fold enrichment (6-mer frequency, TF over GST control)

## GGCTCC
FLI1
  binding signal: 1.33 fold enrichment (6-mer frequency, TF over GST control)
ELK1
  binding signal: 1.29 fold enrichment (6-mer frequency, TF over GST control)
GABPA
  binding signal: 1.44 fold enrichment (6-mer frequency, TF over GST control)
ERG
  binding signal: 1.35 fold enrichment (6-mer frequency, TF over GST control)
ELF1
  binding signal: 1.3 fold enrichment (6-mer frequency, TF over GST control)
EHF
  binding signal: 1.31 fold enrichment (6-mer frequency, TF over GST control)
SPI1
  binding signal: 1.22 fold enrichment (6-mer frequency, TF over GST control)
SPIB
  binding signal: 1.39 fold enrichment (6-mer frequency, TF over GST control)
ELK3
  binding signal: 1.27 fold enrichment (6-mer frequency, TF over GST control)

## TTCTTC
FLI1
  binding signal: 1.92 fold enrichment (6-mer frequency, TF over GST control)
ELK1
  binding signal: 1.87 fold enrichment (6-mer frequency, TF over GST control)
GABPA
  binding signal: 1.79 fold enrichment (6-mer frequency, TF over GST control)
ERG
  binding signal: 1.87 fold enrichment (6-mer frequency, TF over GST control)
ELF1
  binding signal: 1.85 fold enrichment (6-mer frequency, TF over GST control)
EHF
  binding signal: 1.75 fold enrichment (6-mer frequency, TF over GST control)
SPI1
  binding signal: 1.8 fold enrichment (6-mer frequency, TF over GST control)
SPIB
  binding signal: 1.9 fold enrichment (6-mer frequency, TF over GST control)
ELK3
  binding signal: 2.25 fold enrichment (6-mer frequency, TF over GST control)

## TTTGCA
FLI1
  binding signal: 1.27 fold enrichment (6-mer frequency, TF over GST control)
ELK1
  binding signal: 1.33 fold enrichment (6-mer frequency, TF over GST control)
GABPA
  binding signal: 1.34 fold enrichment (6-mer frequency, TF over GST control)
ERG
  binding signal: 1.29 fold enrichment (6-mer frequency, TF over GST control)
ELF1
  binding signal: 1.32 fold enrichment (6-mer frequency, TF over GST control)
EHF
  binding signal: 1.19 fold enrichment (6-mer frequency, TF over GST control)
SPI1
  binding signal: 1.22 fold enrichment (6-mer frequency, TF over GST control)
SPIB
  binding signal: 1.29 fold enrichment (6-mer frequency, TF over GST control)
ELK3
  binding signal: 1.32 fold enrichment (6-mer frequency, TF over GST control)

## ACGTAT
FLI1
  binding signal: 1.24 fold enrichment (6-mer frequency, TF over GST control)
ELK1
  binding signal: 1.29 fold enrichment (6-mer frequency, TF over GST control)
GABPA
  binding signal: 1.21 fold enrichment (6-mer frequency, TF over GST control)
ERG
  binding signal: 1.17 fold enrichment (6-mer frequency, TF over GST control)
ELF1
  binding signal: 1.17 fold enrichment (6-mer frequency, TF over GST control)
EHF
  binding signal: 1.29 fold enrichment (6-mer frequency, TF over GST control)
SPI1
  binding signal: 1.14 fold enrichment (6-mer frequency, TF over GST control)
SPIB
  binding signal: 1.19 fold enrichment (6-mer frequency, TF over GST control)
ELK3
  binding signal: 1.42 fold enrichment (6-mer frequency, TF over GST control)

## TCCTCA
FLI1
  binding signal: 1.53 fold enrichment (6-mer frequency, TF over GST control)
ELK1
  binding signal: 1.47 fold enrichment (6-mer frequency, TF over GST control)
GABPA
  binding signal: 1.6 fold enrichment (6-mer frequency, TF over GST control)
ERG
  binding signal: 1.51 fold enrichment (6-mer frequency, TF over GST control)
ELF1
  binding signal: 1.49 fold enrichment (6-mer frequency, TF over GST control)
EHF
  binding signal: 1.65 fold enrichment (6-mer frequency, TF over GST control)
SPI1
  binding signal: 2.25 fold enrichment (6-mer frequency, TF over GST control)
SPIB
  binding signal: 1.6 fold enrichment (6-mer frequency, TF over GST control)
ELK3
  binding signal: 1.55 fold enrichment (6-mer frequency, TF over GST control)
